These results are taken from PubChem BioAssay AID588855 (National Center for Advancing Translational Sciences (NCATS), 2011).

The whole screen tested about 410,000 compounds, of which about 5,000 (1.2%) were called active. Not shown: some 13% with an inconclusive outcome. The full list was thinned out, with actives kept by preference. Values without a mark were called inactive. Calls come from the whole dose curve; as a rule, active = well fitted inhibition curve with a large enough effect; inconclusive = small, poorly fitted or top-dose-only effect; inactive = no such curve, though single readings can be large or run the other way.
Potency is the fitted concentration of half-maximal effect.

This test is described as follows: qHTS for Inhibitors of TGF-b. Note: nearly all actives have a fitted effect of over 65% in size. The note with it: HepG2 CAGA-GFP TGF-b/SMAD3 reporter, GFP fluorescence, 18 h, TGF-beta stimulated, 500 pg/mL final; series mostly up to 46.1 µM; activity, negative = inhibition: at the top concentration. The text has this:
TGF-b is a main component in the TGF-b signaling pathway which plays diverse roles in cellular and development pathways. TGF-b is the mediated by the transcription factors Smads. Although the Smad-dependent pathway is the primary canonical TGF-b signaling node, TGF-b1 can also activate alternative signaling pathways, including those involving MAPK (ERK, JNK and p38). This interaction may mediate or enhance Smad-dependent responses, or can exert Smad-independent effects. The complexity of this signaling cascade allows the TGF-b superfamily to perform unique, overlapping or redundant functions. We believe that targeting the TGF-beta pathway at the Smad-transcription factor level may eliminate the consequences of disrupting the entire pathway and offer specificity without affecting other signaling pathways. Smad3 is the primary transducer of TGF-b's signals and Smad3 regulates many functions attributed to TGF-b signaling. We hypothesize that Smad3 inhibitors will selectively eliminate Smad3-specific TGF-beta signals without undesired off-target effects. We aim to identify Smad3-small molecule antagonists using a quantitative high throughput screening (qHTS) approach.
A high-throughput assay was developed to screen the NIH Molecular Libraries Small Molecule Repository (MLSMR). This is a cell based assay, where TGF-b is tagged with GFP. A counterscreen is run that looks at cytotoxicity (please see summary AID).
MH087449NIH Chemical Genomics Center [NCGC]
NIH Molecular Libraries Probe Centers Network [MLPCN]
Assay Submitter (PI): Sushil Rane, National Institute of […]
Suspensions of trypsinized HEPG2 CAGA-GFP cells were dispensed into white, tissue culture-treated, solid 1536-well plates at 5uL/well (1000 cells/well final concentration) in DMEM medium supplemented with 1% FBS. Plates were incubated at 37 degrees C for 2 hours, after which 23 nL of compounds or DMSO were delivered to each well using a pin tool. One uL of recombinant TGF-beta in DMEM (1% FBS) was then dispensed (500 pg/mL final concentration), and plates were incubated at 37 degrees C for 18 hours. The plates were measured on an Acumen eX3 Explorer plate reader for GFP fluorescence (ex488/em500-530). GFP values were calculated by determining the mean GFP fluorescence of individual cells, and compiling these values for each well to determine a total well GFP signal. The %Activity was determined from the corrected fluorescence values. A titration of the known TGF-B inhibitor SB431542 was included to monitor plate performance, while unstimulated HEPG2 (-TGF-B) control wells were used to normalize %Activity of identified inhibitors; unstimulated wells corresponded to 100%Activity (full inhibition), while stimulated cell controls (+DMSO) were used to normalize 0%Activity (no inhibition).
Concentration-response curves were fitted to the signals arising from the resulting fluorescence. The concentration-effect curves were then classified based on curve quality (r2), response magnitude and degree of measured activity, and compounds were subsequently categorized based on their curve class.
In general terms: Quantitative high-throughput screening tests each substance at several concentrations.
In the case of `Cc1onc(-c2c(F)cccc2Cl)c1C(=O)N(C)CC(=O)Nc1cccc(F)c1`, the “activity, negative = inhibition” value was -2.61%.
For `Cc1cccc(CN2CCN(C3CN(Cc4ccccc4)S(=O)(=O)C3)CC2)c1` (stereo not drawn), the “activity, negative = inhibition” value was -23.2%.
Same read-out and setting: to `COc1ccc(SCc2cc(=O)c3ccc(C)c(C)c3[nH]2)cc1` belongs 22.7%.
Take `CNC(=O)C[C@H]1C(=O)N(c2ccc(OC)cc2)C[C@@H]1Cc1ccccc1`: the “activity, negative = inhibition” value is -0.75%.
With `CN(NS(=O)(=O)c1cccs1)c1ncc(C(F)(F)F)cc1Cl`, the “activity, negative = inhibition” value was -13%.
Regarding `Cc1ccc(CN2CCc3nc(N4CCN(C)CC4)ncc3C2)cc1`, the “activity, negative = inhibition” value is -2.9%.
On to `CCN([C@H](CO)C(C)C)S(=O)(=O)c1ccccc1Br`, for which the “activity, negative = inhibition” value was -5.37%.
For the molecule `CCc1nccn1S(=O)(=O)c1cc(Br)ccc1Br`, the “activity, negative = inhibition” value was 3.54%.
On to `Cc1cccc(NC(=O)Cn2c(C(F)(F)F)nc3ccccc32)c1C`, for which the “activity, negative = inhibition” value is -19.4%.
Take `COc1ccccc1CNC(=O)c1ccccc1NC(=O)c1nsc2ccccc12`: the “activity, negative = inhibition” value was -0.608%.
Take `O=C(NCc1cn2ccsc2n1)Nc1cccc(Cl)c1`: the “activity, negative = inhibition” value is 5.96%.
The same measure, in the same setting: the value for `O=C(c1ccc(S(=O)(=O)N2CCCC2)cc1)N1CCN(c2ccccc2F)CC1` was -7.28%.
Take `Cc1ccc(C)c(N2CCN(S(=O)(=O)c3ccc4c(c3)C(C(C)C)C(=O)N4)CC2)c1` (stereo not drawn): the Potency is 15.8 µM (active).
As for `NC(=O)C1CCN(C(=O)c2cccc(NC(=O)c3nsc4ccccc34)c2)CC1`, the “activity, negative = inhibition” value is -22.1%.
The same measure, in the same setting: to `O=C(CSc1ncnc2scc(-c3ccccc3)c12)NCc1ccc2c(c1)OCO2` belongs -23.1%.
Regarding `CCN(CC)C(=O)C1=C(C)N(Cc2ccc(F)cc2)C(=O)C(CC(=O)NCc2cccc3ccccc23)C1` (stereo not drawn), the “activity, negative = inhibition” value is -3.47%.
For `Cc1nnc(SC(C(=O)Nc2cc(Cl)cc(Cl)c2)c2ccccc2)[nH]c1=O` (stereo not drawn), the Potency was 17.8 µM (active).
On to `Oc1c(CN2CCCC2)cc(COCc2ccccc2)c2cccnc12`, for which the Potency was 4.47 µM (active).
Take `O=C(Cn1nc(Cc2cccnc2)c2ccccc2c1=O)NCC1CCCO1` (stereo not drawn): the “activity, negative = inhibition” value was 0.32%.
Consider `CCOC(=O)C1=CC[C@@H](c2ccccc2)N(S(=O)(=O)c2ccc(C)cc2)[C@H]1c1cccc(OC)c1`, for which the “activity, negative = inhibition” value is -9.22%.
On to `O=C(NCCc1ccccc1)C(=O)NCC(c1ccco1)S(=O)(=O)c1ccccc1` (stereo not drawn), for which the “activity, negative = inhibition” value was 5.98%.
For `O=C(Nc1ccc(C2CC2(Cl)Cl)cc1)c1cccc([N+](=O)[O-])c1` (stereo not drawn), the Potency is 15.8 µM (active).
For the molecule `Cc1cc(=O)oc2cc(OCC(=O)N3CCN(c4ccc(F)cc4)CC3)c(Cl)cc12`, the “activity, negative = inhibition” value was 5.48%.
The same measure, in the same setting: to `COc1ccc(CCNC(=O)CN(c2ccccc2)S(C)(=O)=O)cc1OC` belongs -11.8%; to `O=C(NC1(C(F)(F)F)N=C(c2ccccc2)N(C2CCCCC2)C1=O)c1ccccc1F` (stereo not drawn), 0.835%; to `N#Cc1ccc[n+](CC(=O)c2ccc(F)cc2)c1`, -10.5%.
On to `COc1ccccc1-c1cc2nc(C)c(CCC(=O)O)c(C)n2n1`, for which the “activity, negative = inhibition” value was 25.9%.
Regarding `COc1cc(Br)cc2cc(S(=O)(=O)c3ccccc3)c(=O)oc12`, the “activity, negative = inhibition” value was -2.14%.
Take `COCCNC(=O)CSc1c(C)cnc2c1c(=O)n(C)c(=O)n2C`: the “activity, negative = inhibition” value was 17.4%.
Turning to `O=C(NC1CC(=O)N(c2ccc(F)cc2)C1)C1CCCCC1` (stereo not drawn), the “activity, negative = inhibition” value is 7.27%.
`Cc1c(C(=O)Nc2ccccn2)oc2ccc(Br)cc12`: the “activity, negative = inhibition” value is 0.0321%.
In the case of `COc1ccc(OC)c(CNC(=O)c2c3c(nc4ccccc24)C(=O)N(C2CCCCC2)C3)c1`, the “activity, negative = inhibition” value was 17.7%.
As to `C(=Nc1ccc(/C=C/c2ccnc3ccccc23)cc1)c1cc2c3c(c1)CCCN3CCC2`, the “activity, negative = inhibition” value is 2.32%.
As to `Cc1cc(NC(=O)CC(C)C)cc(-c2nc3ncccc3o2)c1O`, the “activity, negative = inhibition” value was 15.4%.
Regarding `Cc1cc(C)cc(NC(=O)CSc2nc(=O)n(CCN3CCOCC3)c3c2CCC3)c1`, the “activity, negative = inhibition” value was -26.2%.
For `CCOc1ccc(N(Cc2ccccc2)C(=O)c2nc(S(C)(=O)=O)ncc2Cl)cc1`, the Potency was 3.98 µM (active).
On to `Cc1c(CNC2CCCCC2)c(C(=O)O)c(C)n1Cc1cccc(Cl)c1`, for which the “activity, negative = inhibition” value was -0.0955%.
Turning to `Cc1cc(Br)ccc1NC(=O)Cn1cnc2sc(C)c(S(=O)(=O)N3CCN(C)CC3)c2c1=O`, the “activity, negative = inhibition” value was 5.55%.
Turning to `Cc1ccc(S(=O)(=O)N2[C@@H](c3cccc(Cl)c3)C(C(=O)O)=CC[C@H]2c2ccc(Cl)c(Cl)c2)cc1`, the Potency was 15.8 µM (active).
On to `O=C(CSc1ccccc1)Nc1nnc(/C=C/c2ccccc2)s1`, for which the “activity, negative = inhibition” value was 4.29%.
As for `O=C(NC(c1ccc(Cl)cc1)c1cnccn1)C1CCN(Cc2ccc(Cl)cc2)CC1` (stereo not drawn), the “activity, negative = inhibition” value was 2.45%.
As to `O=C(Nc1cccc2cccnc12)c1cccc2c(Br)cccc12`, the “activity, negative = inhibition” value was -11.1%.
Regarding `Cc1ccc(Cn2c(CNC(=O)Cc3cccc(C)c3)nc3cccnc32)cc1`, the “activity, negative = inhibition” value was -23%.
Take `Cc1nc(-c2ccccc2)sc1C(=O)/C=C/c1ccccc1`: the Potency was 10 µM (active).
Regarding `Cc1nc(N=C(N)N)nc2c(C)cccc12`, the Potency is 11.2 µM (active).
Consider `CCOc1ccc(C(NC(=O)c2cc(OC)c(OC)c(OC)c2)c2cc(Cl)c3cccnc3c2O)cc1` (stereo not drawn), for which the “activity, negative = inhibition” value is -19.5%.
`CCn1c(=O)c(=O)n(CC)c2cc(S(=O)(=O)N3CCc4ccccc43)ccc21`: the “activity, negative = inhibition” value was 8.33%.
Regarding `CN(c1ccccc1)S(=O)(=O)c1cc(C(=O)OCC(=O)N2CCN(C(=O)c3ccco3)CC2)ccc1Cl`, the Potency was 10 µM (active).
